Rows were chosen to be rich in hits. Some 4.5% of all compounds tested hit in one or more screens of this group.
PrPC TRFRET: reduces human prion protein on the cell surface; P04156; cell surface PrPC, TR-FRET read-out; inhibition, % at 13.8 µM; 370,000 compounds, 0.43% hits; AID 720596; in the data active means inhibition above about 24%; further: 0% = median of the test wells and 100% = reference compound wells
PrP UTR inh: suppresses PrP 5' UTR mRNA reporter expression | 340,000 compounds, 0.35% hits | AID 488862 | cell-based PrP 5' UTR mRNA reporter, plate reader | inhibition, % (concentration not given with the values); in the data active means inhibition above about 52%; further: 0 = median of the neutral control wells
PfHsp40 yeast: restores yeast growth despite PfHsp40 toxicity. S. cerevisiae expressing PfHsp40, growth rescue, ATP luminescence. growth rescue, % at 12.5 µM. 340,000 compounds, 0.68% hits. AID 504582; in the data active means growth rescue above about 28%, passing the limit was not always enough;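 further: yeast W303a lacking pdr1 and pdr3 grown in galactose medium; growth measured after three days at 30 °C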
FBA Mtb inh: inhibits M. tuberculosis FBA enzyme; P9WQA3; purified M. tuberculosis FBA, fluorescence read-out; inhibition, % at 1 µM; 360,000 compounds, 2.3% hits;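 further: 0% = vehicle and 100% = reference inhibitor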
Target sequence (P9WQA3 whole entry, looked up): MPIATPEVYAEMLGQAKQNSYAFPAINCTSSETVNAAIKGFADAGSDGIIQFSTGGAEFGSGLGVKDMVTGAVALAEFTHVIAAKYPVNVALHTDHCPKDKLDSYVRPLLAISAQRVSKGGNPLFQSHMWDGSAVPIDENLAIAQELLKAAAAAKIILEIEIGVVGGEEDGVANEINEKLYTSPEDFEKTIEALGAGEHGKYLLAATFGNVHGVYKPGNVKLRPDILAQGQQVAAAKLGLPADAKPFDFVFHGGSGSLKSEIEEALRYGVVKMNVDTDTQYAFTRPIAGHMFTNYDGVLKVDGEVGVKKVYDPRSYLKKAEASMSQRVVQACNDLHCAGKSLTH
GDH-TPI counter-1: GDH-TPI coupled enzyme inhibition counter-screen; GDH-TPI coupled enzyme counterscreen, NADH absorbance; inhibition, % at 4.8 µM; 360,000 compounds, 1.2% hits; in the data active means inhibition above about 30%;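 further: 0% = DMSO wells and 100% = wells lacking the enzyme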
BJeLR viability: BJeLR cell viability loss; inhibition, % (no concentration beside the values); AID 1554; BJeLR (HRASV12) viability, CellTiter-Glo ATP luminescence, 48 h; 300,000 compounds, 0.17% hits; in the data active means inhibition above about 50%
Mtb FBA inh conf: confirmation of M. tuberculosis fructose-bisphosphate aldolase inhibitors; 5,600 compounds, 78% hits; purified M. tuberculosis FBA, fluorescence read-out; inhibition, % at 1 µM; shares compounds with FBA Mtb inh;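 further: 0% = vehicle wells and 100% = reference inhibitor wells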
GDH-TPI counter-2: GDH-TPI inhibition counter-screen for FBA inhibitors; inhibition, % at 1 µM; shares compounds with FBA Mtb inh; GDH-TPI coupled enzyme counterscreen, fluorescence; 5,600 compounds, 81% hits; in the data active means inhibition above about 10%
Starred values were filed as active, the others as inactive; / = no result given; + = active, no number. Unless noted, no stated cut-off is given here; in the data, active means inhibition above about 27%; inactive means the rest.

SMILES	PrPC TRFRET	PrP UTR inh	PfHsp40 yeast	FBA Mtb inh	GDH-TPI counter-1	BJeLR viability	Mtb FBA inh conf	GDH-TPI counter-2
COc1ccc(-c2cnc(C(N)=O)c(=O)[nH]2)cc1	0	/	/	65*	14	/	71*	60*
O=[N+]([O-])c1ccc(-c2ccc(/C=N/n3cnnc3)o2)c(Br)c1	-28	-6	-1	-4	26	4	/	/
CCCC1NC(C(=O)O)Cc2c1[nH]c1ccccc21 (stereo not given)	-8	-30	-1	29*	3	4	36*	35*
CC(C)C(=O)Nc1ccc2c(c1)C(=O)N(CCC(=O)O)C2=O	-6	-18	-1	40*	6	3	97*	81*
CC(C)N1CC=C2C(C#N)=C(N)C(C#N)(C#N)[C@H](c3ccoc3)[C@H]2C1	/	/	/	/	/	0	/	/
Cc1ccc2c(c1)c1c3n2CCN(C=O)C3CCC1 (stereo not given)	-8	-15	2	4	0	-11	/	/
O=C(Nc1nc2ncccn2c1-c1ccc(F)cc1)C1CC1	6	/	/	/	/	/	/	/
CCC(=O)N1CCN(c2ccc(Cl)cc2NC(=O)c2cccc([N+](=O)[O-])c2)CC1	6	-26	1	-1	-1	14	/	/
Cc1nc2c(c(=O)c3ccccc3n2C)c(=O)n1C1CCCCCC1	10	-34	1	37*	16	-1	45*	46*
Cn1c(Cc2cccs2)nnc1SCC(=O)Nc1ccc2cn[nH]c2c1	15	/	/	/	/	/	/	/
CCOc1cccc(/C=N/NC(=S)Nc2ccccc2[N+](=O)[O-])c1O	-1	38	-1	-5	9	-8	/	/
Cc1ccc(C2Nc3ccccc3C(=O)N2CCCN2CCOCC2)cc1 (stereo not given)	0	-4	1	59*	5	0	102*	108*
CC(=O)c1sc(Nc2nc3ccc(F)cc3s2)nc1C	-1	-70	4	27*	4	6	+	161*
Cc1c(CCC(=O)O)c(=O)oc2cc(OCc3cccc(Cl)c3)ccc12	-3	20	1	91*	12	5	115*	109*
COc1ccc(OC)c(/C=N/NC(=O)CSc2cc(C)nc3c(OC)cccc23)c1	-2	-13	1	30*	9	-2	50*	35*
Cc1cc(N2CCCC2)nc2ccc(NC(=S)NC(C)C)cc12	10	-6	0	31*	18	-8	24	16*
CN(C(=O)Nc1ccc(Cl)c(Cl)c1)c1ccccc1C(=O)O	1	-22	0	68*	12	1	142*	134*
Cc1ccc(S(=O)(=O)N(C)c2ccc(OC(=O)CN3C(=O)NC4(CCCC4)C3=O)cc2)cc1C	3	-4	1	0	2	2	/	/
CCCCn1nc2cc(C(=O)NCCc3cccs3)ccc2c1OCC	3	-26	0	62*	0	1	125*	103*
Cc1ccc2nc(NCCNC(=O)c3ccccc3)c(C#N)cc2c1	-2	-17	1	48*	3	-6	189*	144*
CN(Cc1ccccc1)S(=O)(=O)c1cccc(C(=O)OCc2ccc(Oc3ccccc3)cc2)c1	-3	/	/	/	/	/	/	/
O=C(NCc1cccnc1)c1ccc(-c2ccc(Cl)cc2)o1	9	-14	0	29*	2	6	113*	103*
CCN(C(=O)Cn1cnc2cc([N+](=O)[O-])ccc2c1=O)C1CCS(=O)(=O)C1 (stereo not given)	-58	-14	0	-1	-1	-3	/	/
Cc1ccc(NC(=O)CCC(=O)N/N=C/c2ccc([N+](=O)[O-])o2)cc1C	-31	-2	0	2	19	-3	/	/
O=C(CCc1ccccc1)NNC(=O)c1ccccc1C(=O)O	8	-28	0	-2	-2	-1	/	/
SMILES	PrPC TRFRET	PrP UTR inh	PfHsp40 yeast	FBA Mtb inh	GDH-TPI counter-1	BJeLR viability	Mtb FBA inh conf	GDH-TPI counter-2
CC(C)OC(=O)CC(=O)CSc1nc2c(c(-c3cccs3)c1C#N)CCC2	-1	-28	2	5	3	5	/	/
COc1cc2cc(CN(CCO)S(=O)(=O)c3ccccc3)c(=O)[nH]c2cc1OC	9	-19	0	38*	38*	1	88*	71*
CC1CCCCC1NS(=O)(=O)c1ccc2c(c1)CC(=O)N2C (stereo not given)	3	-16	-1	-2	-8	9	/	/
COC(=O)C1CN(Cc2cn(Cc3ccc(OC)cc3)nn2)CCS(=O)(=O)N1Cc1ccc(C)cc1 (stereo not given)	0	/	/	/	/	/	/	/
COC(=O)C1=CN(Cc2ccc(C)cc2)C=C(C(=O)OC)C1c1ccc(F)c(F)c1	-3	-18	-1	3	-4	4	/	/
COC(=O)c1cnn2c1C(=O)N(Cc1cccs1)CC2	7	-11	0	5	-3	1	/	/
Cn1cccc2[nH]c(=O)nc1-2	0	-22	-2	37*	9	5	78*	54*
Cc1cc(C)cc(C(=O)OCCN(C)C2CN(Cc3cn(Cc4ccccc4C(F)(F)F)nn3)S(=O)(=O)C2)c1 (stereo not given)	-4	/	/	/	/	/	/	/
CCc1nc2sc(C#N)c(N)c2c2c1CCCC2	-3	-1	1	49*	10	-6	+	171*
COc1cc2ccccc2cc1C(=O)OCC(=O)N1CCOCC1	7	-7	1	52*	-8	1	180*	156*
CCCc1cc(=O)oc2cc(C)cc(OCC(=O)NCc3ccncc3)c12	-5	-6	0	61*	9	9	53*	41*
CCN1C(=O)c2ccc(C(=O)Nc3cccc(C(=O)O)c3)cc2C1=O	-1	-9	-1	0	14	2	/	/
Nc1nc(N2CCN(C(=O)c3ccco3)CC2)nc2ccccc12	-10	-53	-1	45*	-3	-15	7	-4
O=C(c1cc2c(=O)n3ccccc3nc2s1)N1CCN(c2cccc(Cl)c2)CC1	-3	-20	9	13	16	-1	/	/
CC(=O)Nc1ccc2c(CSc3nnc(N)s3)cc(=O)oc2c1	-9	-26	1	27*	42*	12	78*	67*
O=C(NCCc1ccc2c(c1)OCO2)c1cc(-c2ccccc2)c(N2CCOCC2)s1	-1	/	/	/	/	/	/	/

Bioassay records (PubChem)
